Screening results: PubChem, several laboratories
A selection: hits, their analogues and other compounds. The true share with any hit is near 4.9%.
Platelet DG rel – platelet dense granule release activity; human platelet-rich plasma, SFLLRN dense granule ATP release, luminescence; inhibition, %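 (compounds screened at 7.5 µM in platelet-rich plasma)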; 300,000 compounds, 0.22% hits;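 active means mean replicate score, as percent of positive control, at or above 50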
HSF-1 act – increases HSF-1 driven luciferase reporter signal; NIH3T3-HGL HSF-1 luciferase reporter, MG132, 8 h; 100% = twice DMSO control signal; activation, % at 9 µM; 300,000 compounds, 1.7% hits;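 active means mean replicate activation of at least 50% with a set share of replicates each reaching 50%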;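 further: 0% = median of the neutral control wells and 100% = twice that signal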
dFosB act – mouse delta FosB homodimer activation | purified delta FosB, TAMRA-CDK5 oligo fluorescence polarization; percent of positive-control signal above neutral wells | activation, % at 25 µM | 340,000 compounds, 0.99% hits;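 active means mean activation above about 17%, with every replicate also reaching it, limit read from the data, passing the limit was not always enough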
Target sequence (P13346 whole entry, looked up): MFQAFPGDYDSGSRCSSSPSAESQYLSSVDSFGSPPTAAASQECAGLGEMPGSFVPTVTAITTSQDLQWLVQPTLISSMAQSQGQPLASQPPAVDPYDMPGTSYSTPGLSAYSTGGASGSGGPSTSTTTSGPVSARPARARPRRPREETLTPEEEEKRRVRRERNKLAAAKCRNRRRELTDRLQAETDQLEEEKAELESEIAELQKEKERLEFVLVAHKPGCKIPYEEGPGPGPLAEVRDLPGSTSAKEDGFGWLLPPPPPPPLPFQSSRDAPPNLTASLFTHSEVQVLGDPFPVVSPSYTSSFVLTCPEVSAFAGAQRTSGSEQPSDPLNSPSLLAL
HSP90 inh – inhibitors of HSP90 luciferase refolding in rabbit reticulocyte lysate. luciferase refolding luminescence, 3 h. inhibition, % at 5.6 µM. 290,000 compounds, 0.91% hits. AID 1789;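 active means inhibition above the screen-wide mean plus 3 SD, computed separately per campaign, cut at about 16% in these data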;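 further: 0% = DMSO wells and 100% = 60 µM geldanamycin wells; inhibitors lower the luminescence because luciferase stays unfolded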
MPTP inh – blocks calcium-induced mitochondrial swelling; isolated mouse mitochondria, Ca2+ swelling absorbance, 30 min; inhibition, % at 10 µM; 360,000 compounds, 1.4% hits; AID 602449;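 active means inhibition of 50% or more, scaled per plate between neutral and stimulator controls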;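 further: 0% = DMSO wells given calcium and 100% = 1 mM EGTA wells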
HSF1 inhib – HSF1 inhibition | NIH3T3-HGL HSE-luciferase, MG132-induced, luminescence 8 h; stronger effect = lower value | activity change, negative = inhibition, % at 7.5 µM (by protocol) | 300,000 compounds, 0.77% hits | AID 2098;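 active means more than half of replicate wells show activity change below -50%, luminescence cut by over half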;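 further: luciferase reports HSF-1 transcriptional activity via heat shock element; 0% = median of DMSO wells and -100% = zero luminescence signal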
Rh123 counter – Rhodamine 123 counter-screen of mitochondrial pore hits | shares compounds with MPTP inh | isolated mitochondria, membrane potential, Rhodamine 123 fluorescence | inhibition, % at 10 µM | 5,000 compounds, 78% hits | AID 624504; in the data active means inhibition above about 22%;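 further: 0% = DMSO vehicle and 100% = positive control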
MPTP abs DR – dose response confirmation of mitochondrial permeability transition pore inhibitors. shares compounds with MPTP inh. isolated mitochondria swelling, absorbance. IC50, µM. 780 compounds, 58% hits; in the data active means IC50 below about 20 µM
MPTP counter DR – active in counter-screen for permeability transition pore inhibitors; 780 compounds, 49% hits; shares compounds with MPTP inh; isolated mitochondria counterscreen, fluorescence read-out; IC50, µM; in the data active means IC50 below about 80 µM
The depositor's hits bear a star; i = inactive; u = inconclusive; x = no result given; ! = repeats disagree.

SMILES	Platelet DG rel	HSF-1 act	dFosB act	HSP90 inh	MPTP inh	HSF1 inhib	Rh123 counter	others
COc1cccc(CNc2nc3cc(-c4ccc(C(=O)N5CCN(C)CC5)cc4)sc3c(=O)n2C)c1	x	x	x	x	-0.1	x	x
O=C(CCC1CCCC1)NCc1ccccn1	-1.5	6.3	2.4	6.4	-0.5	-3.1	x
S=C(Nc1ccccc1)Nc1ccc(OCc2ccc(Cl)cc2Cl)cc1	2.8	5.6	-8.2	-1.0	84.8*	2.4	88.7*
Cc1ccc(C)c(OCC(O)CN2CCC(Cc3ccccc3)CC2)c1 (stereo unspecified)	13.0	7.5	-4.7	-1.1	78.2*	2.1	19.5	MPTP abs DR=6.84*;MPTP counter DR=12.7*
Cc1ccsc1C(=O)Nc1cc(Cl)ccc1-n1cncn1	x	x	-11.6	x	-0.2	x	x
O=C(/C=C/c1c(Cl)cccc1Cl)Nc1ccncc1	5.9	u	-17.0	1.5	61.5*	37.1	57.0*
Cc1ccc(CNC(=O)C2CCN(S(=O)(=O)c3c(C)noc3/C=C/c3ccco3)CC2)cc1	-1.3	26.6	-6.8	3.0	-1.8	15.7	x
Cc1ccc(OCc2cc(C(=O)N3CCC(Oc4cccnc4)CC3)no2)cc1C	2.1	-9.1	-17.3	0.8	91.4*	1.4	88.8*
C/C(=N\NC(=O)Cn1c(C)nc2ccccc21)c1cccs1	-5.6	16.1	0.3	7.6	4.0	-2.7	x
CCOC(=O)c1ccc(NC(=O)CCc2nc(-c3ccc(Cl)cc3)no2)cc1	-0.8	19.2	-6.7	2.5	97.3*	-3.1	81.0*
COc1cc(C(=O)NCCOc2cc(C)ccc2C(C)C)cc(OC)c1OC	-1.6	5.4	-21.3	2.6	57.0*	3.2	64.3*
CSc1ccc(NC(=O)NCCCN2CCN(c3ccccc3F)CC2)cc1	-10.3	5.7	-2.0	1.0	62.5*	0.8	-0.3	MPTP abs DR=i;MPTP counter DR=29.1*
CCCCNC(=O)c1ccc2c(c1)N(CC)C(=O)CS2	0.8	0.3	1.9	-0.1	-0.3	6.3	x
Cc1ccc(-c2nn(-c3ccccc3)cc2CSC(=N)N)cc1	-1.4	-26.9	-147.1	1.1	99.1*	-24.1	-24.9	MPTP abs DR=5.55*;MPTP counter DR=40.6*
c1cc2c3c(cccc3c1)C(N1CCOCC1)=N2	-0.4	7.6	14.6	1.2	2.1	-4.5	x
Cc1ccc(CNC(=O)Cn2ccc3cc(S(=O)(=O)N4CCCC4)ccc32)o1	-4.6	9.0	-3.5	-2.7	-0.3	-4.1	x
CSc1ncccc1C(=O)N1CCCC(N2CCN(c3ccccc3C)CC2)C1 (stereo unspecified)	x	x	x	x	-0.7	x	x
O=C(CCc1ccccc1)Nc1cc(Cl)ccc1O	-4.7	6.2	-1.8	2.8	67.9*	1.5	81.1*
CN1CCC(Oc2ccccc2Sc2ccccc2)CC1	-5.8	-7.2	4.6	-1.8	91.7*	-6.3	-0.4	MPTP abs DR=10.5*;MPTP counter DR=33.9*
O=C(Cc1sc(-c2ccccc2)nc1-c1ccccc1)Nc1ccc(Cl)cc1	-49.5	0.2	-1.7	2.2	68.6*	1.5	6.3	MPTP abs DR=12.4*;MPTP counter DR=<2.5*
Cc1ccc(NC(=O)CC(O)(C(F)(F)F)C(F)(F)F)c(Br)c1	-5.6	-1.3	-6.0	-3.6	52.8*	-8.8	79.0*
C=CCNC(=S)Nc1ccc(OC)c(S(=O)(=O)N2CCOCC2)c1	-1.8	0.3	-4.6	-0.6	0.0	-3.4	x
CC(C)C[C@H](NC(=O)OC(C)(C)C)c1nnc(SCC(=O)Nc2ccc(Br)cc2)o1	1.5	28.6	-20.2	-3.4	65.5*	16.5	69.6*
COc1ccc2nc(SCC(=O)O)nc(C)c2c1	x	x	-1.5	1.9	1.2	x	x
CCC(C)[C@H]1CN=C(N)N1CCc1cccc2ccccc12 (stereo partly specified)	-6.8	-4.9	-3.4	x	89.5*	4.8	0.2	MPTP abs DR=6.52*;MPTP counter DR=29.7*
SMILES	Platelet DG rel	HSF-1 act	dFosB act	HSP90 inh	MPTP inh	HSF1 inhib	Rh123 counter	others
Cc1ccc(NC(=S)NNC(=S)Nc2cccc(C(F)(F)F)c2)cc1	-7.3	2.8	-6.0	-0.3	73.3*	4.9	53.3*
O=C(c1cc(COc2cccc(C(F)(F)F)c2)on1)N1CCC(Oc2cccnc2)CC1	6.3	-6.3	-8.4	-2.5	59.7*	-0.2	82.8*
O=C(NC(NC(=S)Nc1ccc(Cl)cc1Cl)C(Cl)(Cl)Cl)c1cccc([N+](=O)[O-])c1 (stereo unspecified)	0.5	20.8	2.0	1.9	93.7*	7.7	79.5*
COC(=O)c1ccc2nc(-c3ccc(S(C)(=O)=O)cc3)cn2c1	22.4	8.2	-9.9	0.7	0.4	7.1	x
Cc1cc(N/N=C/c2c(O)ccc3ccccc23)nc(-c2ccccc2O)n1	-9.4	0.1	-3.0	1.2	65.6*	2.2	52.4*
C/C(=N\NC(=O)C(O)c1ccccc1)c1ccc(Br)s1 (stereo unspecified)	7.9	22.5	-4.8	-1.5	1.1	-4.7	x
N#Cc1cccc(NC(=O)COc2ccc(-n3ccnc3)cc2)c1	2.6	-8.5	-10.6	2.6	62.1*	-14.0	19.5	MPTP abs DR=i;MPTP counter DR=18.8*
O=C(CNC(=O)OCc1ccccc1)NC(Cc1cnc[nH]1)C(=O)O (stereo unspecified)	x	x	-2.7	x	-0.3	x	x
NC(=NCCc1ccccc1)NC(=O)c1cc(Cl)ccc1O	3.6	-9.6	1.2	x	56.1*	6.9	73.6*
CC(C)C[C@@H](CC#N)N1CCN(CCc2ccccc2)CCC1=O	-1.9	-35.8	3.3	-2.3	-1.2	-22.2	x
O=C(O)CC(=O)Nc1cc(Cl)ccc1O	-0.1	8.7	-2.2	8.7	-1.0	2.4	x
Cc1ccc(NC(=O)Nc2cccnc2)cc1Cl	3.8	25.3	-1.4	0.1	5.9	-1.3	x
COc1ccc(NC(=S)Nc2cccc(C(F)(F)F)c2)c(C)c1	-5.2	13.8	0.0	-2.9	78.2*	-11.8	104.0*
O=C1c2cccc3cccc(c23)C(=O)N1CCN1CCN(CC(O)COc2ccc3ccccc3c2)CC1 (stereo unspecified)	-3.2	17.5	14.4	2.5	3.2	17.1	x
Cn1c(=O)c2c(nc3n2CC(O)CN3c2ccc(O)cc2)n(C)c1=O (stereo unspecified)	-0.1	-10.0	4.9	3.2	0.9	1.6	x
O=C(NCCCC1CCCC1)C1CCC(=O)N(Cc2ccc(Cl)cc2)C1 (stereo unspecified)	-8.9	35.0	-4.4	3.8	-0.5	28.3	x
Cc1ccc(NC(=O)COc2coc(CN3CCc4ccccc4C3)cc2=O)c(C)c1	11.8	0.7	-8.0	x	0.9	3.2	x
